# Where “and” joins values, the source holds several entries; their conditions need not be identical. Equal entries are not always repeated. Results filed as inconclusive are left out. Calls of active or inactive are those of the source. Cut-off read from the data, not from the text of the source, unless noted: active = parasite load remaining mostly below about 12% (no sharp cut-off); inactive = mostly above about 10%.
# How the values were obtained:
# [1] = P. berghei load reduction in hepatocytes – cell-based, HepG2, luciferase luminescence, HepG2 viability, primary screen (AID 624349);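 note: 100% = mean of DMSO negative control wells on the same plate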; conditions: P. berghei liver stage in HepG2, luciferase luminescence, concentration not given here; parasite load remaining: stronger effect = lower value; viability: measured here: HepG2 viability without parasites
# [2] = biological target: 6-phosphogluconate dehydrogenase, decarboxylating (Homo sapiens) (UniProt P52209); assay: inhibition of human phosphogluconate dehydrogenase – biochemical, recombinant enzyme, NADPH absorbance, primary screen (AID 1159550;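 active = at least 20% inhibition of 6-phosphogluconate dehydrogenase activity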); conditions: recombinant 6PGD, NADPH absorbance 341 nm; at 10 µM; stronger effect = higher value
# Chain of 6-phosphogluconate dehydrogenase, decarboxylating (Homo sapiens) (P52209 whole entry, looked up): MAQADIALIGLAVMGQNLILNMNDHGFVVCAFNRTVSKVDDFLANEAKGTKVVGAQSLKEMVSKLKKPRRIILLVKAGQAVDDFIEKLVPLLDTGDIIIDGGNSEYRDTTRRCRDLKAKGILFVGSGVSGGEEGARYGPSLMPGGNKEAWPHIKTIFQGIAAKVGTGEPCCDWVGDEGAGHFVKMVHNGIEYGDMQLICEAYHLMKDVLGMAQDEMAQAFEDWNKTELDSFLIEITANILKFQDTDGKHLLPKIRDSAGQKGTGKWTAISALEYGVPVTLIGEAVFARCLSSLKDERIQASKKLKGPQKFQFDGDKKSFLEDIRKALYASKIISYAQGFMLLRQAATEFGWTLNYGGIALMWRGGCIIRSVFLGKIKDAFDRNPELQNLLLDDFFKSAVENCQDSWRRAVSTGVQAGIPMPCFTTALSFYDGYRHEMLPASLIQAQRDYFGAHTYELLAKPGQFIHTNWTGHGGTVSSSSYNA
# [3] = viability loss with induced miR-34 in A549 – imaging, A549 dox-inducible miR-34, nuclei and caspase counts, primary screen (AID 1347080;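 active = compounds whose cell count with miR-34 switched on is under 0.7 times the count with it off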); conditions: A549 miR-34 inducible, Hoechst nuclei count, 48 h
# [4] = MELAS cybrid and Rieske KO viability enhancers – cell-based, MELAS cybrids, Rieske KO mouse fibroblasts, CellTiter-Glo, primary screen (AID 1508586;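 active = mean z-score across replicates of 1.96 or higher in either the MELAS or the Rieske mutant cell line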;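 note: z relative to plate mean and SD of compound and empty wells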); conditions: low glucose
# [5] = biological target: NAD(+) hydrolase SARM1 (Homo sapiens) (UniProt Q6SZW1); assay: blocking NAD cleavage by SARM1 SAM-TIR – cell lysate, NAD-Glo luminescence (AID 1508614;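 active = compound whose remaining NAD level is above about 45 nM, limit read from the data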;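 note: higher remaining NAD means stronger inhibition of SARM1 NADase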); conditions: SAM-TIR HEK293T lysate NADase, at 1 µM, stronger effect = higher value
# Chain of NAD(+) hydrolase SARM1 (Homo sapiens) (Q6SZW1 whole entry, looked up, the tested form may be a part): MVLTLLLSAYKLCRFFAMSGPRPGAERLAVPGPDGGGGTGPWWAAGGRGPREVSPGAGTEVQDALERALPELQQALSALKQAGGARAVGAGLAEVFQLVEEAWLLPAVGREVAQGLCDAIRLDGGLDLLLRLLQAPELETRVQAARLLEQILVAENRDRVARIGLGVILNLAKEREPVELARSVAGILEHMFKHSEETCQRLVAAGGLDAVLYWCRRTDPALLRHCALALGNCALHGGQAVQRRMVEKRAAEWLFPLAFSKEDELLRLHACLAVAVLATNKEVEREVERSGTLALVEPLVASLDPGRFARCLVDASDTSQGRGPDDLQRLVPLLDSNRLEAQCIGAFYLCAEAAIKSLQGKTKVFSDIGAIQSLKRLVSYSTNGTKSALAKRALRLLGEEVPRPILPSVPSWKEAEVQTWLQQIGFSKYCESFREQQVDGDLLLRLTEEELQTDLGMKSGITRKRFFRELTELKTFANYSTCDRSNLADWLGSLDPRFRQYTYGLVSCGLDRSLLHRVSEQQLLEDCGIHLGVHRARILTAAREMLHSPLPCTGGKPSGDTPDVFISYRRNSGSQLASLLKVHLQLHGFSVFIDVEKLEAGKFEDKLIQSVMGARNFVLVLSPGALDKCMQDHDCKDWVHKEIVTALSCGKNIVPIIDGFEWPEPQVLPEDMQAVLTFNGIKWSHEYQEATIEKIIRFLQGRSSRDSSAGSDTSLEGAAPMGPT
# [6] = biological target: Mitogen-activated protein kinase 7 (Homo sapiens) (UniProt Q13164); assay: Gal4-ERK5 driven luciferase induction – cell-based, HTS, primary screen (AID 1508626;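 active = luciferase signal above three times the same-plate solvent-only control wells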;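 note: luciferase driven by Gal4-ERK5 fusion binding five Gal4 sites before minimal TATA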); conditions: HeLa Gal4-ERK5 transactivation, 18 h, at 5 µM, stronger effect = higher value
# Chain of Mitogen-activated protein kinase 7 (Homo sapiens) (Q13164 whole entry, looked up, the tested form may be a part): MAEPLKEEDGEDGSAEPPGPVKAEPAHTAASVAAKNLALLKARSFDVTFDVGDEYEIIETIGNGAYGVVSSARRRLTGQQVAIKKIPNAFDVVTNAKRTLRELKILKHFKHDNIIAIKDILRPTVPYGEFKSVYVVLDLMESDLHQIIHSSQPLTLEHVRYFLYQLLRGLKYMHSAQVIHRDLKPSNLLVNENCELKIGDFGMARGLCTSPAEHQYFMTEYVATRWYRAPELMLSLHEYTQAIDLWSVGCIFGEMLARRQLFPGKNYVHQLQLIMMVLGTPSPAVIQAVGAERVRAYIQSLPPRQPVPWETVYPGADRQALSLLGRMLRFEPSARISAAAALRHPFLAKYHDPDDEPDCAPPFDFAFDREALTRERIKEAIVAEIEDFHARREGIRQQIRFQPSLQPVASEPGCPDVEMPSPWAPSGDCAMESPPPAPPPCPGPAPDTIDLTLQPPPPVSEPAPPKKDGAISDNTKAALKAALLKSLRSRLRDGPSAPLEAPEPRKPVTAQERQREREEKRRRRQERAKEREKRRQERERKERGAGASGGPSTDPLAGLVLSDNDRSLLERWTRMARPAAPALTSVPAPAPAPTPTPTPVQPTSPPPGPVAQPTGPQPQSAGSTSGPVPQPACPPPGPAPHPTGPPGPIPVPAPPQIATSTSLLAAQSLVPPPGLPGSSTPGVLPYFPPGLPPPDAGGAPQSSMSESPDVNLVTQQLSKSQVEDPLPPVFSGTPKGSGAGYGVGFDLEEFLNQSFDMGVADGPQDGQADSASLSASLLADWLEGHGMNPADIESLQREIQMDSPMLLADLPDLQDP
# [7] = biological target: ATP-dependent translocase ABCB1 (Homo sapiens) (UniProt P08183); assay: P-glycoprotein substrate transport blockade – cell-based (AID 377; in the data active = fluorescence slope change above about 50%); conditions: MDR1-expressing cells, fluorescent substrate accumulation slope; stronger effect = higher value; concentration not given here
# Chain of ATP-dependent translocase ABCB1 (Homo sapiens) (P08183 whole entry, looked up): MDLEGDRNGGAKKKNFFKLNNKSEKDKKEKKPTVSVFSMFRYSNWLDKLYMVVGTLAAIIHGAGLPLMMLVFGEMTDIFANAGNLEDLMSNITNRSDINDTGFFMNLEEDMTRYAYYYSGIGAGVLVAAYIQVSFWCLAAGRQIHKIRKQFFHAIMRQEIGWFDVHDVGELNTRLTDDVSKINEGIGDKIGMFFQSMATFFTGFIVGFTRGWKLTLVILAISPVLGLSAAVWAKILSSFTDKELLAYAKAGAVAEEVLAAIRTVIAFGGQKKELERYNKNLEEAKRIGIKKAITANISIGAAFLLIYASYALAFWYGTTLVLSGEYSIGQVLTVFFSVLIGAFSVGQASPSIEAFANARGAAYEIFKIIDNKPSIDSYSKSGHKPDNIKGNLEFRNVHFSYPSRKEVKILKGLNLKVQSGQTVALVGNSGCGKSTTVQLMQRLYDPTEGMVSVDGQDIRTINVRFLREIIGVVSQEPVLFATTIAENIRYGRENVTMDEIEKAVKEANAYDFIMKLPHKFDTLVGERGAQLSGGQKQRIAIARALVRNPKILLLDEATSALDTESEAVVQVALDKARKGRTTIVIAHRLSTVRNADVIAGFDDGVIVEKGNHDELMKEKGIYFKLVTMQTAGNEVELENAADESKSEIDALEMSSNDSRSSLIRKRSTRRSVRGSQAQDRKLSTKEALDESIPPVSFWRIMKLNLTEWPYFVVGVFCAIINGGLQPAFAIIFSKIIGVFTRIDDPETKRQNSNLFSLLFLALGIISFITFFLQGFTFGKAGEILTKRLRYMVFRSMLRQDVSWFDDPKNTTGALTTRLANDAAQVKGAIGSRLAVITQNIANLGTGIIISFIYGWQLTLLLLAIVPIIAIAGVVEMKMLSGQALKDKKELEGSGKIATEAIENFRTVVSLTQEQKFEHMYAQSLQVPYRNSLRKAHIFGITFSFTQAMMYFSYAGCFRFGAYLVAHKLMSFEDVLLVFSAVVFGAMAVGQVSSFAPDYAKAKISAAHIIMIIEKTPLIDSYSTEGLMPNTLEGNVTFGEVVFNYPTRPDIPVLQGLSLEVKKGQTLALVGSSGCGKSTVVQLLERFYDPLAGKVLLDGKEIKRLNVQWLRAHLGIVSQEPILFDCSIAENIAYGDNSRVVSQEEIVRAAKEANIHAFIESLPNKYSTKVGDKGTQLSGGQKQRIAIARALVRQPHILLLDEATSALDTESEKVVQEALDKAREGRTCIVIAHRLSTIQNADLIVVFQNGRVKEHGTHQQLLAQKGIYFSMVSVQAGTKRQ
# [8] = blockers of polyQ-driven CASP3 activation – cell-based (AID 1583); conditions: polyglutamine-induced caspase-3 activation, cell assay; stronger effect = higher value;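 tested at 10 µM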
# [9] = yeast 75Q aggregation reduction – 75Q-TubU reporter (AID 1593); conditions: Yeast 75Q polyglutamine aggregation reporter
# [10] = blockers of cytochrome c efflux from mitochondria – biochemical, purified mitochondria (AID 1603); conditions: stronger effect = lower value;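 note: mouse liver mitochondria challenged with calcium chloride; signal normalized to the plate average as 100%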
# [11] = polyglutamine aggregate formation blockers (AID 1604); conditions: polyglutamine-induced protein aggregation inhibition assay; stronger effect = higher value; tested at 2.5 µM
# [12] = glutamate transport activators, MN-1 cells, MN-1 cell line (AID 1612); conditions: MN-1 motor neuron cells, stronger effect = higher value;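 note: tested at 1 µM final; 0% = mean of DMSO vehicle wells on each plate; positive means more glutamate uptake than control and negative means less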
# [13] = GFP-Q80 aggregate reduction, neuronal-like cells, cell-based, NGF-treated PC12, GFPQ80 (AID 1614); conditions: PC12 NGF-treated GFP-polyQ80 inclusion reduction;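 note: lower means fewer inclusions and 0 means no inclusions at all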
# [14] = 75Q-TubH aggregate inhibition, S. cerevisiae, yeast (AID 1616); conditions: S. cerevisiae 75Q-TubH polyglutamine aggregation suppression; stronger effect = higher value
# [15] = compounds altering viability of human ES cells (AID 493140; call rule not given here;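 note: cells exposed to compounds for four days before counting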); conditions: human embryonic stem cell survival screen; stronger effect = higher value
# [16] = stronger effect = lower value, cell number ratio, induced over uninduced
# [17] = measured here: relative caspase fold change +Dox/-Dox
# [18] = measured here: total cells with miR-34 induction, stronger effect = lower value
# [19] = measured here: total cells without miR-34 induction
compound,measurement,setting,value
CC(=O)N[C@@H](CC(=O)O)C(=O)O,parasite load remaining,[1],117% (inactive)
same,viability,[1],106%
same,inhibition,[2],3.38% (inactive)
same,fold change,[3]; [16],0.841 (inactive)
same,fold change,[3]; [17],1.57
same,cell count,[3]; [18],8620
same,cell count,[3]; [19],10300
CC(=O)OCC(=O)[C@@]12OC3(CCCC3)O[C@@H]1C[C@H]1[C@@H]3CCC4=CC(=O)C=C[C@]4(C)[C@@]3(F)[C@@H](O)C[C@@]12C,inhibition,[2],2.31% (inactive)
same,z-score,"[4]; MELAS cybrid survival, CellTiter-Glo 48 h, stronger effect = higher value",0.316 (inactive)
same,z-score,"[4]; Rieske KO mouse fibroblast survival, CellTiter-Glo 72 h",0.335
same,remaining NAD,[5],10 nM (inactive)
same,luciferase signal,[6],44 AU (inactive)
C[C@@H]1O[C@@H](O[C@H]2[C@H](Oc3cc(O)c4c(c3)O[C@H](c3ccc(O)cc3)CC4=O)O[C@H](CO)[C@@H](O)[C@@H]2O)[C@H](O)[C@H](O)[C@H]1O,fluorescence slope change,[7],21.6% (inactive)
same,inhibition,[8],-1.5%
same,score,[9],1.92
same,cytochrome c release ratio,[10],1.05
same,inhibition of aggregation,[11],82.5%
same,glutamate uptake change,[12],6.96%
same,inclusion score,[13],2
same,aggregation suppression score,[14],1.02
same,survival,[15],7.67 (inactive)
same,parasite load remaining,[1],153% (inactive) and 66.6% (inactive)
same,viability,[1],111% and 77.6%
same,inhibition,[2],4.72% (inactive)
same,fold change,[3]; [16],0.866 (inactive)
same,fold change,[3]; [17],1.55
same,cell count,[3]; [18],9380
same,cell count,[3]; [19],10800
same,luciferase signal,[6],60 AU (inactive)
CC[C@@H](C(=O)[C@@H](C)[C@@H](O)[C@H](C)CCc1ccc(C)c(O)c1C(=O)O)[C@H]1O[C@](CC)([C@H]2CC[C@](O)(CC)[C@H](C)O2)C[C@@H]1C,parasite load remaining,[1],-0.295% (active)
same,viability,[1],110%
same,inhibition,[2],-6.18% (inactive)
same,fold change,[3]; [16],1.02 (inactive)
same,fold change,[3]; [17],1.03
same,cell count,[3]; [18],2440
same,cell count,[3]; [19],2390
same,luciferase signal,[6],44 AU (inactive)
O=C(/C=C/c1ccc(O)c(O)c1)O[C@@H]1C[C@](O)(C(=O)O)C[C@@H](O)[C@H]1O,fluorescence slope change,[7],18.7% (inactive)
same,survival,[15],22.8 (inactive)
same,parasite load remaining,[1],105% (inactive) and 63.3% (inactive)
same,viability,[1],94.7% and 73.7%
same,inhibition,[2],-7.84% (inactive)
same,fold change,[3]; [16],0.882 (inactive) and 0.998 (inactive)
same,fold change,[3]; [17],1.35 and 0.827
same,cell count,[3]; [18],9710 and 5820
same,cell count,[3]; [19],11000 and 5830
same,luciferase signal,[6],56 AU (inactive)

# From PubChem BioAssay
